Measured values taken from the supplement of paper PMC11060735.
“And” between values parts separate entries of the source, which are not always exact repeats. Equal values may be shown once. Where a name gives a salt, the structure may show the parent alone. The whole screen tested about 1,800 compounds, of which about 50 (3%) showed activity. The entries come from a sample that favours actives as a whole. Values without a mark were called inactive.

Tested on: mouse p16Ink4a+/- lung fibroblasts (INKBRITE, bleomycin-injured)
Test: percentage of GFP+ (p16Ink4a+) fibroblasts among all cells in well; higher = less depletion of p16Ink4a+ cells, active = 20 or less
Conditions: 1 µM; 3 days

Structure (SMILES) | percentage of GFP+
O=C(/C=C\n1cnc(-c2cc(C(F)(F)F)cc(C(F)(F)F)c2)n1)NNc1cnccn1 [Selinexor (KPT-330)] | 14.7% (active)
CCN(CC)CCCC(C)Nc1c2ccc(Cl)cc2nc2ccc(OC)cc12 (stereo unspecified) [Quinacrine] | 46.6%
C=CC/N=C1\C(=O)C=C2NC(=O)/C(C)=C/C=C\[C@H](OC)[C@@H](OC(N)=O)/C(C)=C/[C@H](C)[C@@H](O)[C@@H](OC)C[C@H](C)CC1=C2O [Tanespimycin] | 11.8% (active)
Cc1ccc(C(=O)Nc2ccc(CN3CCN(C)CC3)c(C(F)(F)F)c2)cc1C#Cc1cnc2[nH]ncc2c1 [Olverembatinib] | 17.2% (active)
CCCCCCCCCC(=O)N[C@@H](Cc1c[nH]c2ccccc12)C(=O)N[C@H](CC(N)=O)C(=O)N[C@@H](CC(=O)O)C(=O)N[C@@H]1C(=O)NCC(=O)N[C@H](CCCN)C(=O)N[C@@H](CC(=O)O)C(=O)N[C@@H](C)C(=O)N[C@@H](CC(=O)O)C(=O)NCC(=O)N[C@H](CO)C(=O)N[C@@H]([C@@H](C)CC(=O)O)C(=O)N[C@@H](CC(=O)c2ccccc2N)C(=O)O[C@@H]1C [Daptomycin] | 37.2%
CC(C)[C@H](C(=O)Nc1ccc(C(=O)NO)cc1)c1ccccc1 | 9.62% (active)
CCCCCOC(=O)Nc1nc(=O)n([C@@H]2O[C@H](C)[C@@H](O)[C@H]2O)cc1F [Capecitabine] | 40.5%
O=C(O)CCNC(=O)c1ccccc1 [Betamipron] | 46%
CCC(=O)Nc1cccc(Oc2nc(Nc3ccc(N4CCN(C)CC4)cc3OC)ncc2Cl)c1 | 42.3%
Cc1nc2n(c(=O)c1CCN1CCC(c3noc4cc(F)ccc34)CC1)CCCC2 [Risperidone] | 42.6%
CC(C)(C)c1cc(C(C)(C)C)c(NC(=O)c2cnc3ccccc3c2O)cc1O [Ivacaftor] | 38%
Cn1c(=O)c2nc[nH]c2n(C)c1=O [Aminophylline, Theophylline] | 44.7%
CNC(=O)[C@H](Cc1ccccc1)NC(=O)[C@H](CC(C)C)[C@H](CSc1cccs1)C(=O)NO [Batimastat] | 41.9%
CC(C)(OCc1nn(Cc2ccccc2)c2ccccc12)C(=O)O [Bindarit] | 45.3%
O=C(NC1CCOCC1)c1ccc(-c2cc(-c3c[nH]nc3-c3ccccn3)ccn2)cc1 | 40.4%
COc1ccc(S(=O)(=O)Nc2cccnc2Nc2ccc(O)cc2)cc1 | 23%
CCc1c(Cl)c(O)c(Cl)c(O)c1C(=O)O[C@H]1[C@H](O)[C@H](OC)[C@H](OC/C2=C\C=C\C[C@H](O)/C(C)=C\[C@H](CC)[C@@H](O[C@@H]3OC(C)(C)[C@@H](OC(=O)C(C)C)[C@H](O)[C@@H]3O)/C(C)=C\C(C)=C/C[C@@H]([C@@H](C)O)OC2=O)O[C@@H]1C [Fidaxomicin] | 50.9%
CC(C)OC(=O)OCOP(=O)(CO[C@H](C)Cn1cnc2c(N)ncnc21)OCOC(=O)OC(C)C [Tenofovir Disoproxil] | 37.9%
Cc1cccc(CC(=O)N2CCc3c2ccc(-c2cn(C)c4ncnc(N)c24)c3F)n1 | 45%
COc1cc(C(=O)NS(=O)(=O)c2ccccc2C)ccc1Cc1cn(C)c2ccc(NC(=O)OC3CCCC3)cc12 [Zafirlukast] | 47.1%
O=C(c1ccccc1)c1ccc2n1CCC2C(=O)O (stereo unspecified) [Ketorolac] | 38.6%
Cc1[nH]c2ccccc2c1CCNCc1ccc(/C=C/C(=O)NO)cc1 [Panobinostat] | 2.9% (active)
Cn1c(N2CCCCS2(=O)=O)nc(C(=O)NCc2ccc(F)cc2)c(O)c1=O | 26.4%
COc1ccc2[nH]c(S(=O)Cc3ncc(C)c(OC)c3C)nc2c1 (stereo unspecified) [Esomeprazole; Omeprazole] | 43.4% and 32.8%

Structure (SMILES) | percentage of GFP+
O=C(Nc1cc(C(F)(F)F)cc(C(F)(F)F)c1)c1cc(Cl)ccc1O | 42.4%
COc1ccc(-c2nc(N3CCOCC3)c3sc(CN(C)c4ncc(C(=O)NO)cn4)cc3n2)cn1 [Fimepinostat] | 3.62% (active)
CCN(Cc1ccncc1)C(=O)C(CO)c1ccccc1 (stereo unspecified) [Tropicamide] | 49.3%
COC(=O)c1ccc2c(/C(=N/c3ccc(N(C)C(=O)CN4CCN(C)CC4)cc3)c3ccccc3)c(O)[nH]c2c1 [Nintedanib] | 25.4%
OC1(c2ccc(Cl)c(C(F)(F)F)c2)CCN(CCCC(c2ccc(F)cc2)c2ccc(F)cc2)CC1 [Penfluridol] | 55.9%
COc1ccc2cc(-c3[nH]c(-c4ccc(S(C)=O)cc4)nc3-c3ccncc3)ccc2c1 (stereo unspecified) [Tie2 kinase inhibitor] | 43.3%
COC(=O)[C@]12CCC(C)(C)C[C@@H]1[C@@H]1C(=O)C=C3[C@]4(C)C=C(C#N)C(=O)C(C)(C)[C@@H]4CC[C@@]3(C)[C@]1(C)CC2 [Bardoxolone Methyl] | 5.23% (active)
COC(=O)[C@H](c1ccccc1Cl)N1CCc2sccc2C1 [Clopidogrel] | 36.5%
Cc1[nH]c2ccccc2c1CCNC(=O)c1cccs1 [N-[2-(2-methyl-1H-indol-3-yl)ethyl]thiophene-2-carboxamide] | 39.3%
CC(C)C[C@H](NC(=O)CNC(=O)c1cc(Cl)ccc1Cl)B(O)O [Ixazomib] | 4.65% (active)
C#Cc1cccc(Nc2ncnc3cc(OCCOC)c(OCCO)cc23)c1 | 54.2%
CC/C(=C(\c1ccccc1)c1ccc(OCCN(C)C)cc1)c1ccccc1 [Tamoxifen] | 34.9%
C[C@]12CC[C@@H]3c4ccc(O)cc4CC[C@H]3[C@@H]1C[C@@H](O)[C@@H]2O [Estriol] | 49.2%
O=C1CCc2cc(OCCCCc3nnnn3C3CCCCC3)ccc2N1 [Cilostazol] | 45.1%
OCc1c[nH]c2ccccc12 [Indole-3-carbinol] | 47%
CC(C)c1nc(CN(C)C(=O)N[C@@H](CCN2CCOCC2)C(=O)N[C@H](CC[C@H](Cc2ccccc2)NC(=O)OCc2cncs2)Cc2ccccc2)cs1 [Cobicistat] | 43.4%
CC(C)OC(=O)C(C)(C)Oc1ccc(C(=O)c2ccc(Cl)cc2)cc1 [Fenofibrate] | 45.5%
Cc1cc(Nc2cc(CN3CCOCC3)c3nc(C)c(Cc4ccc(Cl)cc4F)n3n2)[nH]n1 | 43.7%
O=C(O)c1cc(-c2ccccc2)nc2ccccc12 [Cinchophen] | 46.7%
Nc1cccc2c1C(=O)N(C1CCC(=O)NC1=O)C2=O (stereo unspecified) [Pomalidomide] | 46.7%
C=C(c1ccc(C(=O)O)cc1)c1cc2c(cc1C)C(C)(C)CCC2(C)C [Bexarotene] | 46%
C/C(=N\NC(=S)N1CCC1)c1ccccn1 | 6.13% (active)
CN1CC[C@@H](c2c(O)cc(O)c3c(=O)cc(-c4ccccc4Cl)oc23)[C@@H]1CO | 20.2%
c1coc(CNc2ncnc3[nH]cnc23)c1 [Kinetin] | 41.6%

Structure (SMILES) | percentage of GFP+
Cc1cnc(NC(=O)Nc2cc(Br)c(C)cc2OC[C@@H]2CNCCO2)cn1 | 28.6%
CCCCN(Cc1ccc(C(=O)NO)cc1)C(=O)Nc1ccccc1 [Nexturastat A] | 47.5%
O=C(O)c1ccccc1 [Benzoic Acid] | 44.8%
COC1=C2C[C@@H](C)C[C@H](OC)[C@H](O)[C@@H](C)/C=C(\C)[C@H](OC(N)=O)[C@@H](OC)/C=C/C=C(\C)C(=O)/N=C(/C=C1O)C2=O [Geldanamycin] | 13.5% (active)
O=C(/C=C/c1cccc(S(=O)(=O)Nc2ccccc2)c1)NO [Belinostat] | 15.9% (active)
Oc1ccc(/C=C/c2cc(O)cc(O)c2)cc1 [Resveratrol] | 42.8%
CN(C)Cc1ccc(S(=O)(=O)n2ccc(/C=C/C(=O)NO)c2)cc1 [Resminostat] | 37.1%
Cc1nc(-c2ccc(OCC(C)C)c(C#N)c2)sc1C(=O)O [Febuxostat] | 42.1%
Nc1nccc(Oc2ccc(NC(=O)c3cncc(-c4ccc(F)cc4)c3O)cc2F)c1Cl | 49.5%
CC1(C)CC(=O)c2c(C(F)(F)F)nn(-c3ccc(C(N)=O)c(N[C@H]4CC[C@H](OC(=O)CN)CC4)c3)c2C1 | 6.23% (active)
OCC(O)CN1CCN(c2ccccc2)CC1 (stereo unspecified) [Dropropizine] | 51.5%
CCCCCCCCCCCCCCCC(=O)OC1C(SC)OC(C(NC(=O)C2CC(CCC)CN2C)C(C)Cl)C(O)C1O (stereo unspecified) [Clindamycin palmitate HCl] | 45.8%
CC(=O)c1cc([N+](=O)[O-])c(Sc2cccc(Cl)c2Cl)s1 | 41.2%
C[C@H](N[C@@H](CCc1ccccc1)C(=O)O)C(=O)N1CCC[C@H]1C(=O)O [Enalaprilat] | 36.7%
COc1c(C)cnc(Cn2cnc3c(Cl)nc(N)nc32)c1C | 7.81% (active)
CS(=O)(=O)N1CCN(Cc2cc3nc(-c4cccc5[nH]ncc45)nc(N4CCOCC4)c3s2)CC1 | 36.8%
Nc1ccccc1NC(=O)c1ccc(CNc2nccc(-c3cccnc3)n2)cc1 [Mocetinostat] | 12.6% (active)
O=C(O)COCCN1CCN(C(c2ccccc2)c2ccc(Cl)cc2)CC1 (stereo unspecified) [Cetirizine] | 46.1%
CCOc1nc2cccc(C(=O)OC(C)OC(=O)OC3CCCCC3)c2n1Cc1ccc(-c2ccccc2-c2nn[nH]n2)cc1 (stereo not drawn) [Candesartan Cilextil] | 44.8%
CNC(=O)c1c(F)cccc1Nc1nc(Nc2cc3c(cc2OC)CCN3C(=O)CN(C)C)nc2[nH]ccc12 | 50.1%
COc1ccc(CNC(=O)Nc2ncc([N+](=O)[O-])s2)cc1 [N-(4-Methoxybenzyl)-N'-(5-Nitro-1,3-Thiazol-2-Yl)Urea] | 43.1%
CC[C@@H](C)Nc1cc(C(=O)NC2CC3CCC(C2)N3c2ccc(C(=O)C3CC3)cn2)c(C)cc1C(N)=O (stereo partly specified) | 5.49% (active)
C=CC1=C(C(=O)O)N2C(=O)[C@@H](NC(=O)/C(=N\O)c3csc(N)n3)[C@H]2SC1 [Cefdinir] | 49.9%
